Source: PubChem BioAssay
Hits are enriched below; roughly 11% of the tested compounds scored in any of these assays.
BAZ2B block: BAZ2B (human) inhibition | AID 504333 | AlphaScreen BAZ2B-H3K14Ac peptide displacement | actives 4.4% (n = 360,000) | Potency, µM (series often up to 114 µM), inactives show at the top dose activity change, negative = inhibition, hits mostly inhibitors | Q9UIF8; further: on the % scale 0 is the no-effect control and ±100 the full control effect; nearly all actives have a fitted effect of over 60% in size
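In this displacement format the biotinylated H3(5-23) peptide acetylated at Lys14 serves as ligand at 50 nM, with BAZ2B at 50 nM in PBS pH 7.4 containing 0.01% Tween-20. Donor and acceptor beads are 10 ug/mL final.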
G9a inh: inhibitors of human histone lysine methyltransferase G9a; Potency, µM (titrated, usually from 102 µM), inactives show at the top dose activity, negative = inhibition, usual class: inhibitors; actives 8.8% (n = 350,000); AID 504332; Q96KQ7; G9a H3K9 monomethylation, AlphaScreen, 2 h; further: on the % scale 0 is the no-effect control and ±100 the full control effect; nearly all actives have a fitted effect of over 75% in size
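Enzyme 20 nM + cpd, 15 min RT; add b-H3K9 pep 500 nM / SAM 20 uM; 2 h RT; anti-H3K9me1 Ab 0.5 ug/mL + SA donor / anti-rabbit acceptor beads 20 ug/mL each, 10 min; AlphaScreen read.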
JMJD2A Tudor inh: inhibitors of human JMJD2A Tudor domain; O75164; AlphaScreen JMJD2A-Tudor / H3K4me3 peptide binding; Potency, µM (series often up to 114 µM), for inactives: at the highest dose activity change, negative = inhibition, most hits filed as inhibitors; actives 4.4% (n = 390,000); further: on the % scale 0 is the no-effect control and ±100 the full control effect; nearly all actives have a fitted effect of over 50% in size
L3MBTL1 inh: L3MBTL1 (human) inhibition; Q9Y468; AlphaScreen L3MBTL1–H3K9me1 peptide binding; Potency, µM (titrated, usually from 57.1 µM), for inactives: top-dose activity, negative = inhibition, usual class: inhibitors; actives 0.66% (n = 230,000); AID 485360; further: on the % scale 0 is the no-effect control and ±100 the full control effect; nearly all actives have a fitted effect of over 60% in size
Target sequence (Q9Y468 whole entry, looked up): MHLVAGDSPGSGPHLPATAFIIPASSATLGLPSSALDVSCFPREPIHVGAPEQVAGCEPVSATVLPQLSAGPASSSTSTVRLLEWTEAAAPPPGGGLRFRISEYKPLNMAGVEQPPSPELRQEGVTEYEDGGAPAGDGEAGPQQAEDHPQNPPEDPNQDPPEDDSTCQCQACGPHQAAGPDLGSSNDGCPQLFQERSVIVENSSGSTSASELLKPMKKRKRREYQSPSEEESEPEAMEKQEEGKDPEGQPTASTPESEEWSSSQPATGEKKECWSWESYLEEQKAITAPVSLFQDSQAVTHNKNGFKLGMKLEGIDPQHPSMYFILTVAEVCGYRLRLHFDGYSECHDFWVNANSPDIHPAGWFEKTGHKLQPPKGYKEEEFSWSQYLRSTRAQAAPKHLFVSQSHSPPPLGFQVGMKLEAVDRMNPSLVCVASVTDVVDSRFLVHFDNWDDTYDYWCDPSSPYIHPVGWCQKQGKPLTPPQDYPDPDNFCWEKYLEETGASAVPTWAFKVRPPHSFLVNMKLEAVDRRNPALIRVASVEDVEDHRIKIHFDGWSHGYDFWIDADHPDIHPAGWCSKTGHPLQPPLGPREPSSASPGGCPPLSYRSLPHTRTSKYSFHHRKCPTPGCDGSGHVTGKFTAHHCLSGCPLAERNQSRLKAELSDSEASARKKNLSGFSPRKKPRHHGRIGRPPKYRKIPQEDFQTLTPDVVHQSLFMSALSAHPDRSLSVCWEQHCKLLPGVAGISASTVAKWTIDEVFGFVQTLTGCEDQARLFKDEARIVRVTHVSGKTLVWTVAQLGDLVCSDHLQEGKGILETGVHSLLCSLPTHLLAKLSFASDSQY
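AlphaScreen assay: L3MBTL1 (50 nM final) was preincubated 30 min at room temperature with biotinylated H3(1-15)K9me1 peptide (75 nM final), then 30 min with library compounds; streptavidin donor and nickel chelate acceptor beads (10 ug/mL final) added, 30 min dark.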
HP1b chromo inh: blocks HP1-beta chromodomain binding to methylated histone tails. P83916. actives 0.56% (n = 390,000). AlphaScreen HP1-beta / biotin-H3K9me3 peptide binding. Potency, µM (titrated, usually from 114 µM), inactives show at the highest dose activity change, negative = inhibition, usual class: inhibitors; further: nearly all actives have a fitted effect of over 70% in size
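AlphaScreen: HP1-beta (50 nM) preformed 30 min with biotin-H3(1-18)K9me3 peptide (50 nM) in PBS pH 7.4, 0.01% Tween-20. Compound added for 30 min at RT, then streptavidin donor/nickel chelate acceptor beads (10 ug/mL) for 30 min.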
* hit, by the source's call; ! = not confirmed by another sample; [ ] = remark or other dose. The call rests on the fitted dose curve; in most records, active means well fitted inhibition curve with a large enough effect; inconclusive means small, poorly fitted or top-dose-only effect; inactive means no such curve, though single readings can be large or run the other way. Potency means the concentration at half of the fitted maximal effect.

What do the screens show for `N=C(N)SCCc1cccc(CCSC(=N)N)c1`?
G9a inh: 3.55µM*; JMJD2A Tudor inh: -7.2%; HP1b chromo inh: 22.8%

What do the screens show for `O=C(CSc1ccccn1)N1CCN(c2cccc(Cl)c2)CC1`?
BAZ2B block: -19.8%; G9a inh: 2.82µM*; JMJD2A Tudor inh: 79.4µM*; HP1b chromo inh: -0.5%

How did N#CC1=C2SCN(Cc3ccccc3)CN2C(=O)CC1c1ccc2c(c1)OCO2 (centres undefined) do in these assays?
BAZ2B block: 50.1µM*; G9a inh: inconclusive; JMJD2A Tudor inh: 50.1µM*; L3MBTL1 inh: -7.6%; HP1b chromo inh: inconclusive

How did Cc1ccc(Sc2c(C)nn(-c3ccccc3)c2OC(=O)CC(C)C)cc1 do in these assays?
BAZ2B block: 7.5%; G9a inh: 8.91µM*; JMJD2A Tudor inh: 15.7%; HP1b chromo inh: 76.7%

What do the screens show for `Cc1cc(Br)ccc1SCC(=O)OCC(=O)NC1CC1`?
BAZ2B block: 79.4µM*; G9a inh: 79.4µM*; JMJD2A Tudor inh: -22.4%; L3MBTL1 inh: 16.3%; HP1b chromo inh: 29.6%

How did O=C(Cn1c(/C=C/c2ccccc2)nc2ccccc21)Nc1ccc(F)cc1 do in these assays?
BAZ2B block: -3.4%; G9a inh: 27.7%[59 µM]; JMJD2A Tudor inh: 50.1µM*; L3MBTL1 inh: 4.5%; HP1b chromo inh: 16.3%

Results for CCc1nn(CC(=O)Nc2ccc(N(CC)CC)cc2C)c(=O)c2cc3sccc3n12 ?
BAZ2B block: -14.7%; G9a inh: inconclusive; JMJD2A Tudor inh: -13.1%; HP1b chromo inh: 8.5%

Results for COc1cc(Cl)c(C)cc1Nc1nc2ccccc2c2nnc(C)n12 ?
BAZ2B block: 16.2%; G9a inh: 6.8%[59 µM]; JMJD2A Tudor inh: -3.8%; HP1b chromo inh: 77.5%

Results for O=C(Nc1c(F)cc(F)cc1Br)c1cc(S(=O)(=O)N2CCN(c3ccccn3)CC2)ccc1F ?
BAZ2B block: inconclusive; G9a inh: 50.1µM*; JMJD2A Tudor inh: inconclusive; L3MBTL1 inh: -1.0%; HP1b chromo inh: 27.8%

Results for COc1cc(C#Cc2c(-c3cncn3C)n(C)c3ccc(-c4ccc(OC)nc4)cc23)cc(OC)c1 ?
BAZ2B block: 39.8µM*; G9a inh: -1.7%[0.501 µM]; JMJD2A Tudor inh: 14.1µM*; L3MBTL1 inh: inconclusive; HP1b chromo inh: -11.0%

Results for Clc1ccc(OCCN2CCCCC2)c(Cl)c1 ?
BAZ2B block: 50.1µM*; G9a inh: 11.2µM*; JMJD2A Tudor inh: 5.62µM*; HP1b chromo inh: 44.7µM*

What do the screens show for `CSc1ccc2nnc(-c3cccc(F)c3)n2n1`?
BAZ2B block: 0.0%; G9a inh: 39.8µM*; JMJD2A Tudor inh: -13.7%; L3MBTL1 inh: 8.2%; HP1b chromo inh: 17.5%

What do the screens show for `O=C(Nc1ccc(Cl)cc1Cl)c1cc(S(=O)(=O)N2CCC3(CC2)OCCO3)ccc1F`?
BAZ2B block: 9.6%; G9a inh: -4.0%[59 µM]; JMJD2A Tudor inh: -19.3%; HP1b chromo inh: 36.5%

Results for CCS(=O)(=O)c1nc(S(=O)(=O)c2ccc(Cl)cc2)c(N2CCc3ccccc3C2)s1 ?
BAZ2B block: -9.5%; G9a inh: 8.91µM*; JMJD2A Tudor inh: -14.9%; L3MBTL1 inh: -1.5%; HP1b chromo inh: 35.7%

Results for c1ccc2c(c1)ncn2CCOCCOCCn1cnc2ccccc21 ?
BAZ2B block: 70.8µM*; G9a inh: inconclusive; JMJD2A Tudor inh: -18.0%; L3MBTL1 inh: -18.6%[11.4 µM]; HP1b chromo inh: 25.1%

What do the screens show for `COc1ccc(N/C=C2\CCc3ccccc3C2=O)cc1`?
BAZ2B block: 13.6%; G9a inh: 2µM*; JMJD2A Tudor inh: 15.1%; L3MBTL1 inh: 11.9%; HP1b chromo inh: 54.3%

What do the screens show for `Cc1cc(C)c(NC(=O)CN(C)C(C)C(=O)N2CCc3ccccc32)c(C)c1` (centres undefined)?
BAZ2B block: 7.9%; G9a inh: 0.8%[12.7 µM]; JMJD2A Tudor inh: -19.6%; L3MBTL1 inh: 2.4%; HP1b chromo inh: 32.6%

How did Oc1ccc(Cl)cc1CNc1cnc2ccccc2c1 do in these assays?
BAZ2B block: -10.6%; G9a inh: inconclusive; JMJD2A Tudor inh: -25.2%; L3MBTL1 inh: 0.0%; HP1b chromo inh: 30.6%

How did COc1cc(NC(=O)Cn2c(=O)oc3cc(S(=O)(=O)N4CCCCCC4)ccc32)cc(OC)c1 do in these assays?
BAZ2B block: -1.9%; G9a inh: -24.1%[59 µM]; JMJD2A Tudor inh: -19.9%; HP1b chromo inh: 20.6%

What do the screens show for `C=C(C)C1CC=C(C)/C(=N\NC(=O)CNc2cccc3ccccc23)C1` (centres undefined)?
BAZ2B block: -2.7%; G9a inh: 10µM*; JMJD2A Tudor inh: -24.5%; L3MBTL1 inh: -7.1%; HP1b chromo inh: 22.8%

Results for COC(=O)CC1(CC(N)=O)SCCS1 ?
JMJD2A Tudor inh: -3.5%; HP1b chromo inh: 17.7%

What do the screens show for `CCC1CSC(Nc2ccc(C(=O)/C=C/c3ccc(Oc4ccccc4)cc3)cc2)=N1` (centres undefined)?
BAZ2B block: inconclusive; G9a inh: inconclusive; JMJD2A Tudor inh: inconclusive; L3MBTL1 inh: -5.8%; HP1b chromo inh: -1.7%

What do the screens show for `Cc1onc(-c2ccccc2)c1-c1n[nH]c(=S)n1-c1ccccc1Cl`?
BAZ2B block: -25.6%; G9a inh: 23.2%[0.501 µM]; JMJD2A Tudor inh: -28.1%; L3MBTL1 inh: -2.1%; HP1b chromo inh: 21.7%

What do the screens show for `CSCCC1NC2(C(=O)Nc3c(C)cc(Cl)cc32)[C@@H]2C(=O)N(C3CCCC3)C(=O)[C@H]12` (some centres undefined)?
BAZ2B block: inconclusive; G9a inh: inconclusive; JMJD2A Tudor inh: -33.8%; L3MBTL1 inh: -12.9%; HP1b chromo inh: -9.7%

Results for COc1cccc(Cn2c(=O)n(-c3ccc(C)c(F)c3)c(=O)c3sc4ccccc4c32)c1 ?
BAZ2B block: 1.0%; G9a inh: 4.1%[59 µM]; JMJD2A Tudor inh: 5.5%; HP1b chromo inh: 32.1%

Results for CCCCn1c(=O)n(-c2cc(OC)ccc2OC)c(=O)c2c3c(sc21)CN(C(C)=O)CC3 ?
BAZ2B block: -1.7%; G9a inh: 11.0%[59 µM]; JMJD2A Tudor inh: -0.7%; HP1b chromo inh: 25.3%

What do the screens show for `COc1ccccc1NC(=O)Cn1c(=O)n(-c2ccc(C)cc2)c(=O)c2c1cnn2C`?
BAZ2B block: -1.1%; G9a inh: 1.8%[59 µM]; JMJD2A Tudor inh: -0.7%; HP1b chromo inh: 34.5%

Results for Cc1ccc(SCC(=O)OC(C)C(=O)NC2CCCCC2C)c(C)c1 (centres undefined) ?
BAZ2B block: 34.2%; G9a inh: -33.2%[12.7 µM]; JMJD2A Tudor inh: 18.2%; L3MBTL1 inh: 45.1%; HP1b chromo inh: 57.0%

Results for Nc1ccn([C@@H]2O[C@H](CO)[C@@H](O)[C@H]2O)c(=O)n1 ?
JMJD2A Tudor inh: -17.2%; HP1b chromo inh: 49.9%

How did COc1ccccc1/C=C1\SC(=S)N(C(C(=O)O)c2ccccc2)C1=O (centres undefined) do in these assays?
BAZ2B block: -35.5%; G9a inh: inconclusive; JMJD2A Tudor inh: 2.9%[11.4 µM]; L3MBTL1 inh: -9.2%; HP1b chromo inh: 27.6%

What do the screens show for `Nc1nc(O)c(Sc2ccccc2[N+](=O)[O-])c(=O)[nH]1`?
BAZ2B block: -4.8%; G9a inh: 39.8µM*; JMJD2A Tudor inh: -4.3%; HP1b chromo inh: 26.4%

What do the screens show for `O=C(CC1OC(=O)c2ccccc21)Nc1cc(Cl)ccc1N1CCCC1` (centres undefined)?
BAZ2B block: 9.2%; G9a inh: 56.2µM*; JMJD2A Tudor inh: -14.1%; L3MBTL1 inh: 4.3%; HP1b chromo inh: -4.5%
